Drawing on ChEMBL document CHEMBL3988442, “University of Dundee, Small-Polar-MMV Screening Library” (2021), this text covers Percent Effect for six molecules.

Set-up in all cases: scale not given: direction of the effect not stated beside the values
In test [1] the target is Protein translocase subunit SecA (Escherichia coli (strain K12)) (UniProt P10408). Briefly: Assay to Identify E. coli SecA ATPase Inhibitors. It is filed as functional. Conditions: 30 µM.
The target of test [2] is T1, Ubiquitin-activating enzyme e1, putative (Leishmania donovani (strain BPK282A1)) (UniProt E9BSI1).
T1 sequence (whole entry): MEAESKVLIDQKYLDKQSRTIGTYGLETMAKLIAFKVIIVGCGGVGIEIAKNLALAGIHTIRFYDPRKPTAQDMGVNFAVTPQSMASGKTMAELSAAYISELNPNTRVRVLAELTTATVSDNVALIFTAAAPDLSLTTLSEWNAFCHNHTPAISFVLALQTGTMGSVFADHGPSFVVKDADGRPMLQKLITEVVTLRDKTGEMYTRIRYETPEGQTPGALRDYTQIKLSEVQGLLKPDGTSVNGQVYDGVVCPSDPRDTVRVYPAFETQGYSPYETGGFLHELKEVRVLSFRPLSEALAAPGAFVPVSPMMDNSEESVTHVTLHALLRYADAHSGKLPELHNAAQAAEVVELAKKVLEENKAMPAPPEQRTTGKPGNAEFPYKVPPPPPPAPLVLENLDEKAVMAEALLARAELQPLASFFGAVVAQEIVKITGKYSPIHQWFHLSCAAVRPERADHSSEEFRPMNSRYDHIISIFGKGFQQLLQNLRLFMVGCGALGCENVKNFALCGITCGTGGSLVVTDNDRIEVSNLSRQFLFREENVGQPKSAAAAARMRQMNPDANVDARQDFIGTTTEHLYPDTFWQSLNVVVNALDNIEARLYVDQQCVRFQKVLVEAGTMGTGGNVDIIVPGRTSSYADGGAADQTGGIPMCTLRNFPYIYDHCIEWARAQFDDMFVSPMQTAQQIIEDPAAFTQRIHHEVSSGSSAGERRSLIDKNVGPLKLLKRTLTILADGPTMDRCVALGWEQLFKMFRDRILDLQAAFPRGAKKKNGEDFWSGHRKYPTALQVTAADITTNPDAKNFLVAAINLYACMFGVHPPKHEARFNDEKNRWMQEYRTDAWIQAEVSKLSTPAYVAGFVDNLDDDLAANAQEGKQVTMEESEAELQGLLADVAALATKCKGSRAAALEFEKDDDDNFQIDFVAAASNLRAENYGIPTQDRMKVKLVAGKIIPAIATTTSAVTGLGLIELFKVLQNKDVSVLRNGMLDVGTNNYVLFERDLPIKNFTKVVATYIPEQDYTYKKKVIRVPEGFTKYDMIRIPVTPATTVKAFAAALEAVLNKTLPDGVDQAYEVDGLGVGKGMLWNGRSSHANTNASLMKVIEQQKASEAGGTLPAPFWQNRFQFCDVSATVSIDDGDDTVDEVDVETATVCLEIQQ
Briefly: Leishmania donovani Ubiquitin Activating Enzyme (LdE1). It is filed as functional. Conditions: 30 µM.

The target of test [3] is AMP-activated protein kinase, AMPK (Homo sapiens) (UniProt P54646+O43741+P54619+Q9UGJ0+Q9Y478+Q13131+Q9UGI9). Briefly: AMP-dependent Kinase enzyme assay. An in vitro enzyme assay that detects ADP turnover that is directly proportional to AMPK activity. This uses naive AMPK that is activated during the assay with MK-8722. It is filed as functional. The settings on record: 30 µM.

Test [4] concerns the target Sialic acid-binding Ig-like lectin 9 (Homo sapiens) (UniProt Q9Y336). Briefly: Hs-Siglec9 ALPHAscreen SOP 20170721. The settings on record: 10 µM. (In general: In Alpha technology, singlet oxygen from a donor bead excites a nearby acceptor bead.)
A further test deals with Trypanosoma cruzi. Briefly: Trypanosoma cruzi phosphomannomutase and mannose-1-phosphate guanylyltransferase assay. It is filed as functional. Conditions: 10 µM.
The target of test [5] is T2, Arginase-2, mitochondrial (Homo sapiens) (UniProt P78540).
T2 sequence (whole entry): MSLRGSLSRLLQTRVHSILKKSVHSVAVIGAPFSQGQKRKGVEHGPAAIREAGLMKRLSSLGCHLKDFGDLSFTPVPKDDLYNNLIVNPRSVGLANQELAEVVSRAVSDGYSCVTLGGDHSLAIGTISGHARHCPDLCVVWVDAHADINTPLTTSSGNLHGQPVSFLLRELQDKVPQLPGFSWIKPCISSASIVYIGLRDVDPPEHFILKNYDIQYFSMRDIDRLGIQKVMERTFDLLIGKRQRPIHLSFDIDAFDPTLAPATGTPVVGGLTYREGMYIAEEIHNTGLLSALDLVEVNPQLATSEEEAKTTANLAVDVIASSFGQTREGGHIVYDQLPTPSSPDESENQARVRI
Briefly: in vitro enzyme assay to detect the production of urea directly proportional to the activity of Arginase II. Also: in the data most compounds retested in dose-response had high values. It is filed as functional. The settings on record: 33.3 µM.

In test [6] the target is T3, Proteasome subunit beta (Trypanosoma cruzi) (UniProt O96673).
T3 sequence (whole entry): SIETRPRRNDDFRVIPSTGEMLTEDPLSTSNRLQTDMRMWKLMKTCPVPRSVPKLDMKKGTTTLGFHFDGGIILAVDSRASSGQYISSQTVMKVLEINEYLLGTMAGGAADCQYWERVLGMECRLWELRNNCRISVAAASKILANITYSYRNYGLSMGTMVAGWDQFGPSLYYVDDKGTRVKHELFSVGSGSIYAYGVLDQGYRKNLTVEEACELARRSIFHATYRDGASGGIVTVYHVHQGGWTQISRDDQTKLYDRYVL
Briefly: Trypanosoma cruzi proteasome chymotrypsin-like activity (TcProtChymo) assay. Also: in the data most compounds retested in dose-response had high values. In kind it is functional. Conditions: 9.37 µM.

A further test is filed under the species Homo sapiens. Briefly: To identify inhibition of the IFN signalling (Jak-Stat) pathway via expression of an eGFP reporter gene under the control of an IFN-stimulated response element (ISRE) containing MxA promoter. In kind it is functional. The settings on record: 30 µM. A general note: Reporter assays use an easily measured gene product as a stand-in for the process of interest.

Test [7] concerns the target T4, Tyrosyl-tRNA synthetase, putative (Trypanosoma cruzi (strain CL Brener)) (UniProt Q4DSP6).
T4 sequence (whole entry): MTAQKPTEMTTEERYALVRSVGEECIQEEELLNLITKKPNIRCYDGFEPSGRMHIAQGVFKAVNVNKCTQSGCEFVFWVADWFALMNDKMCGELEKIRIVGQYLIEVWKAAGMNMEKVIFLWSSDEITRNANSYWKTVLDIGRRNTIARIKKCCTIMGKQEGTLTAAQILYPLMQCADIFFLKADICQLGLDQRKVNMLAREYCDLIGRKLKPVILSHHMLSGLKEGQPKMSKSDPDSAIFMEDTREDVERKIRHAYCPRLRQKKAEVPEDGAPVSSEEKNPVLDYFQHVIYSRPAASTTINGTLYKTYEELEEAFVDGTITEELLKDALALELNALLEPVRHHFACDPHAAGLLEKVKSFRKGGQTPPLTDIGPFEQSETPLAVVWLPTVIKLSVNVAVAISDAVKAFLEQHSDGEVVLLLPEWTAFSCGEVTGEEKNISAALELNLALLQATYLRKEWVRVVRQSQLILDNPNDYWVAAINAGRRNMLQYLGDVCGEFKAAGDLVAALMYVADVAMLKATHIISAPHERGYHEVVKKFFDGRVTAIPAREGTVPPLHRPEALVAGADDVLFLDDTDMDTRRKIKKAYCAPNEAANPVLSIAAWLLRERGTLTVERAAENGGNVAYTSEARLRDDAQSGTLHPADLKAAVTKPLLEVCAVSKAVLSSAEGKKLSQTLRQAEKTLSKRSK
Briefly: Trypanosoma cruzi tyrosyl tRNA synthetase (TcYRS) _High Tyrosine SOP. Also: in the data most compounds retested in dose-response had high values. In kind it is functional. Conditions: 30 µM.

Test [8] deals with T4, Tyrosyl-tRNA synthetase, putative (Trypanosoma cruzi (strain CL Brener)). Briefly: Trypanosoma cruzi tyrosyl tRNA synthetase (TcYRS) SOP. In kind it is functional. The settings on record: 30 µM.
Test [9] deals with Chromo domain-containing protein 1 (Saccharomyces cerevisiae (strain ATCC 204508 / S288c) (Baker's yeast)) (UniProt P32657). Briefly: ScCHD-1 Enzyme Inhibition Assay. Also: in the data most compounds retested in dose-response had high values. The settings on record: 30 µM. In kind it is functional.

Molecules are shown by their SMILES. For part of these data: Results with a measured potency or affinity are listed apart.

Chain of Sialic acid-binding Ig-like lectin 9 (Homo sapiens) (Q9Y336 whole entry): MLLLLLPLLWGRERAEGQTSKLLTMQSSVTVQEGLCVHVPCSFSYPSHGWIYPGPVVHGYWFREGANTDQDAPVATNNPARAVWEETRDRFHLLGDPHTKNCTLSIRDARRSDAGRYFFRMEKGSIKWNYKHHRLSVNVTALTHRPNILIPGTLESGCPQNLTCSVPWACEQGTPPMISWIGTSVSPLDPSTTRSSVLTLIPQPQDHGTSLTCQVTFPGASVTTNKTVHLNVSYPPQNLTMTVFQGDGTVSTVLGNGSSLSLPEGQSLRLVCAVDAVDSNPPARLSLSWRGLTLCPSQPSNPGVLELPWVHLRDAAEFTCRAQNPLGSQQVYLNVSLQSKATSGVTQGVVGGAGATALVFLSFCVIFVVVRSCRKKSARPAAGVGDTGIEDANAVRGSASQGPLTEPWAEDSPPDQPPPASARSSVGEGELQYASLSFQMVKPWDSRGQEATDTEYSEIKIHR
Chain of Chromo domain-containing protein 1 (Saccharomyces cerevisiae (strain ATCC 204508 / S288c) (Baker's yeast)) (P32657 whole entry, the tested form may be a part): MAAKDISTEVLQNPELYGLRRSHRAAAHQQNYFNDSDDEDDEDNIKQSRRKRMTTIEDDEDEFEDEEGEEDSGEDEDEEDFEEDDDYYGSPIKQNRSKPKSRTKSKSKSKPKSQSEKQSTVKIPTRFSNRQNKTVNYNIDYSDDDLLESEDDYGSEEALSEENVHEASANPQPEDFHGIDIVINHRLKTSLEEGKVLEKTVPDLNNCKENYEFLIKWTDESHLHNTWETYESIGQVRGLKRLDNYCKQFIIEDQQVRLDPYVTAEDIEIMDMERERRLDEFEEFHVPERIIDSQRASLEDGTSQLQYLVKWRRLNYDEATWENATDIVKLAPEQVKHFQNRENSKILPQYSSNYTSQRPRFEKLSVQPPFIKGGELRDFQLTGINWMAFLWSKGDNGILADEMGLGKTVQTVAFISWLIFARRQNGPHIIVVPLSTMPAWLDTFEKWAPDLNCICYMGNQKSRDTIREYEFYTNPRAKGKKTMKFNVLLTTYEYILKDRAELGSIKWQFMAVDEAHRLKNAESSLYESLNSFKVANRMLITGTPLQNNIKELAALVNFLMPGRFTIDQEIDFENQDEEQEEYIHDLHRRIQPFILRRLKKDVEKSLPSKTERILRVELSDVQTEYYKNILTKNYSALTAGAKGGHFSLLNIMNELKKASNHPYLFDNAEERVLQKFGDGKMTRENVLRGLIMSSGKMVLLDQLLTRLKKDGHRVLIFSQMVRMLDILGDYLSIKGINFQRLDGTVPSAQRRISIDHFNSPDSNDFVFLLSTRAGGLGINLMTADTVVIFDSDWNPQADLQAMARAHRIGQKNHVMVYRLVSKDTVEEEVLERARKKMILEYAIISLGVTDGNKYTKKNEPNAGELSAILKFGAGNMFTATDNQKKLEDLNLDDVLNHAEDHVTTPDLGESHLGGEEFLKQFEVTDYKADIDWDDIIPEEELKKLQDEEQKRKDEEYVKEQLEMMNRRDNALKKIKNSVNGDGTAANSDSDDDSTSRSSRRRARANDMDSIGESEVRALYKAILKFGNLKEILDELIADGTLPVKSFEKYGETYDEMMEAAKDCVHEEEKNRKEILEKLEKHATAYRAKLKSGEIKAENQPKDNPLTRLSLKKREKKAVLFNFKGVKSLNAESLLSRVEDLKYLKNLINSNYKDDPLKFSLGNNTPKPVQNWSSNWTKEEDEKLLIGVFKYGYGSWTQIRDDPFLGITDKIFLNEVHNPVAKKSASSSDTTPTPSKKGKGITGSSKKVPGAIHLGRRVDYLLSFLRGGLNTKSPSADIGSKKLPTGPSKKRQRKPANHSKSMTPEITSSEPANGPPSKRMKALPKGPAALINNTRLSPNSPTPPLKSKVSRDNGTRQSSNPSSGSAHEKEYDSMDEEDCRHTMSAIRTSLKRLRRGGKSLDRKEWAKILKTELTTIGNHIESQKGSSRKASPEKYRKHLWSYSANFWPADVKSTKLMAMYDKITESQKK
Chain of Protein translocase subunit SecA (Escherichia coli (strain K12)) (P10408 whole entry): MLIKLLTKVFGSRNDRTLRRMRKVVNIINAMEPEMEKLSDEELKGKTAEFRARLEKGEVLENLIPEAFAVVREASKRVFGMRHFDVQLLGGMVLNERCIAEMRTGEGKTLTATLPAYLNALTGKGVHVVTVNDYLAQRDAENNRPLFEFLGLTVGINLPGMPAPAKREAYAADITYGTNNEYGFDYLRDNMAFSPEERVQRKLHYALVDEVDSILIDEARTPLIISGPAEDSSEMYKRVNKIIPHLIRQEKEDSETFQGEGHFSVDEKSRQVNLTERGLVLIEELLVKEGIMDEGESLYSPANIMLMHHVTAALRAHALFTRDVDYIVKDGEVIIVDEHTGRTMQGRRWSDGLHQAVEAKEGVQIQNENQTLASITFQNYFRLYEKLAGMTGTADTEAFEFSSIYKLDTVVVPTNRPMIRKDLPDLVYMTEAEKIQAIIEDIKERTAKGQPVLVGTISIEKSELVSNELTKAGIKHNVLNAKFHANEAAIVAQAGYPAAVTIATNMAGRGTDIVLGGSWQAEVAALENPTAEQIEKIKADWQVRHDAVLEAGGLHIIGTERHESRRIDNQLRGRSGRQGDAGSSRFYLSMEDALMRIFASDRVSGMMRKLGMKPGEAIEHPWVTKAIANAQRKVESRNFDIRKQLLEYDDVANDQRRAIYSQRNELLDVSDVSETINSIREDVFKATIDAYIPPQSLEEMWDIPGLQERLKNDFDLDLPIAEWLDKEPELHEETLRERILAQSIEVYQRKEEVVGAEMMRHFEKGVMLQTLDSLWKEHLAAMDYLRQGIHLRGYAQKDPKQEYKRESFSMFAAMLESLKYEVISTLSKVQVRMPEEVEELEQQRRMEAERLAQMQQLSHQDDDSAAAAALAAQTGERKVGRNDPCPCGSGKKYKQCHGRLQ

Turning to `O=C(c1cscn1)N1CCC[C@]2(C[C@H](OCC3CC3)CO2)C1`, the Percent Effect in test [1] was -1.77%; in test [2] it was -2.67%; in test [3], 6.38%; in [4], 4.3%; with Trypanosoma cruzi it was 5.91%; in test [5] it was 0.233%. Moreover, the Percent Effect came out at 3.08% in test [6]; 2.38% in the test listed under Homo sapiens; 4.25% in test [7]; 1.28% in test [8]; 1.14% in test [9].
On to `CC(C)(C)CC(=O)N1CC[C@@H]2[C@H](CC1)N(S(C)(=O)=O)CCS2(=O)=O`, for which the Percent Effect in test [1] is -2.22%; in test [2], 16.2%; in test [3], -9.04%; in [4] it was 3.69%; with Trypanosoma cruzi, 5.27%; in test [5], 15%. Also, the Percent Effect in test [6] was 9.89%; in the test listed under Homo sapiens, 8.9%; in [7] it was 8.91%; in [8] it was 20.7%; in test [9], -8.05%.
As to `CCc1noc(C2CCCCN2C(=O)c2nnc3ccccc3n2)n1` (stereo unspecified), the Percent Effect was -4.1% in [1]; 9.33% in [2]; -3.18% in [3]; -0.0891% in test [4]; 3.54% in the test on Trypanosoma cruzi; -7.57% in test [5]. The Percent Effect was 14.6% in [6]; -16.9% in the test listed under Homo sapiens; 11.6% in test [7]; 17.9% in test [8]; -14.2% in test [9].
On to `Cc1ccc(F)c(OC2(C(=O)O)CCN(C(=O)N3CCCC3)CC2)c1`, for which the Percent Effect in test [1] is 0.204%; in test [2] it was -6.94%; in [3], 5.17%; in test [4] it was -4.4%; with Trypanosoma cruzi, -1.65%; in [5], 1.32%. In addition, the Percent Effect was 2.81% in [6]; -7.85% in the test listed under Homo sapiens; 2.1% in [7]; 0% in [8]; 2.52% in [9].
Regarding `CC(C)NC(=O)CS(=O)(=O)Cc1cc(Cl)c2c(c1)OCCO2`, the Percent Effect in [1] was -2.36%; in test [2], 20.2%; in test [3] it was -6.59%; in test [4] it was -0.915%; with Trypanosoma cruzi, -0.283%; in [5], -1.52%. The Percent Effect was 0.737% in test [6]; 13.3% in the test listed under Homo sapiens; 7.39% in [7]; 24.1% in [8]; -5.39% in test [9].
On to `c1ccc(Cn2cc(CNCC3CCCN3c3cccnn3)cn2)cc1` (stereo unspecified), for which the Percent Effect was -3.01% in [1]; 7.89% in [2]; -1.98% in test [3]; -4.74% in test [4]; 1.96% with Trypanosoma cruzi; -7.55% in test [5]. For the same molecule, the Percent Effect in test [6] is 15.5%; in the test listed under Homo sapiens, 1.15%; in test [7], 15.3%; in test [8] it was 28.4%; in test [9], -4.79%.
